High-throughput results: PubChem BioAssay, Broad Institute
T cruzi growth-1: inhibitors of T. cruzi proliferation | T. cruzi beta-gal in NIH3T3, GalScreen luminescence, 90 h | inhibition, % at 8.34 µM | 77,000 compounds, 5.9% hits;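 active = mean inhibition above about 93%, with at least 55% of replicates each passing it, limit read from the data, passing the limit was not always enough; inconclusive = only one of those two conditions holds; inactive = neither condition holds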
C diff growth: blocks growth of Clostridium difficile. Clostridium difficile clinical isolate growth, OD600, 24 h; hits give low values. growth activity, negative = inhibition, % at 16 µg/mL (by protocol). 86,000 compounds, 0.25% hits;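 active = mean growth activity at or below -80% and every replicate also at or below -80%; inconclusive = mean at or below -80% but some replicate above -80%; inactive = mean growth activity above -80%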
Pf Dd2 growth: P. falciparum Dd2 growth inhibition | SYBR Green, 72 h; hits give low values | activity change, % at 10 µM | 94,000 compounds, 2.3% hits | AID 1159554; in the data active = activity change below about -80%; inconclusive = no clear call, values can overlap the other calls
T cruzi growth-2: inhibitors of T. cruzi proliferation | shares compounds with T cruzi growth-1 | AID 651739 | 5,600 compounds, 72% hits | inhibition, % at 8.35 µM | T. cruzi beta-gal in NIH3T3, GalScreen luminescence, 90 h;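 active = mean replicate inhibition above about 95% and at least 55% of replicates individually reaching it, limit read from the data; inconclusive = only one of the two criteria is met; inactive = neither criterion is met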
T cruzi growth-3: inhibitors of T. cruzi proliferation; shares compounds with T cruzi growth-1; T. cruzi beta-gal in NIH3T3, GalScreen luminescence, 90 h; inhibition, % at 2.09 µM; 5,600 compounds, 21% hits;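 active = mean inhibition above about 95%, with at least 55% of replicates also reaching it, limit read from the data; inconclusive = meets just one of the two conditions; inactive = meets neither condition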
3T3 cytotox: NIH/3T3 (mouse) viability loss; NIH/3T3 viability, CellTiter-Glo ATP luminescence, 90 h; shares compounds with T cruzi growth-1; AID 651742; 5,600 compounds, 14% hits; cytotoxicity (signal decrease), % at 8.35 µM;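 active = mean signal decrease across replicates above about 35% based on untreated-well scatter, with enough replicates individually passing, limit read from the data; inconclusive = no rule stated though some were filed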
NIH3T3 tox 2: NIH/3T3 (mouse) viability loss; NIH/3T3 viability, CellTiter-Glo ATP luminescence, 90 h; shares compounds with T cruzi growth-1; 5,600 compounds, 56% hits; inhibition, % at 24.9 µM; AID 651744;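 active = mean loss of cell viability signal at or above a set limit, and enough replicates individually reaching it; inconclusive = meets only the mean limit or only the replicate share; inactive = meets neither condition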
Numbers stand for hits; – = inactive; ? = inconclusive; · = no result given. Sampled rows, rich in hits. Any-hit rate of the full collection: about 6.7%.

SMILES	T cruzi growth-1	C diff growth	Pf Dd2 growth	T cruzi growth-2	T cruzi growth-3	3T3 cytotox	NIH3T3 tox 2
C[C@@H]1CN([C@H](C)CO)C(=O)c2cc(-c3cccnc3)cnc2O[C@H]1CN(C)Cc1ccc(Oc2ccccc2)cc1	–	–	–	·	·	·	·
O=C(Nc1ccc(-c2ccccc2)cc1)[C@@H]1[C@@H](CO)[C@@H]2Cn3c(cccc3=O)[C@@H]2N1CC1CCCCC1	?	–	-82.1	?	105.3	–	104.3
COc1ccc2c3c(n(C)c2c1)[C@@H](CO)N(C(=O)NC1CCCC1)CC31CN(C)C1	·	–	–	·	·	·	·
C[C@@H]1CCCCO[C@@H](CN(C)S(=O)(=O)c2ccc(Cl)cc2)[C@H](C)CN([C@@H](C)CO)C(=O)c2cc(NC(=O)c3ccccc3)ccc2O1	–	–	–	·	·	·	·
CN(C)C(=O)c1ccc(-c2ccc(C3[C@H]4CNC[C@@H]3N4C(=O)Nc3cccc(Cl)c3)cc2)cc1 (stereo partly drawn)	·	–	–	·	·	·	·
CCCNC(=O)N1[C@@H](C#N)[C@H](c2ccc(C#Cc3ccc(F)cc3)cc2)[C@@H]1CO	102.6	–	–	105.4	–	–	40.0
C/C=C/c1ccc2c(c1)O[C@H](CN(C)Cc1cncnc1)[C@H](C)CN([C@H](C)CO)S2(=O)=O	·	–	–	·	·	·	·
C[C@@H]1CCCCO[C@H](CN(C)C(=O)Nc2ccc(F)cc2)[C@H](C)CN([C@@H](C)CO)C(=O)c2cc(NC(=O)c3ccccc3)ccc2O1	–	–	–	·	·	·	·
C[C@@H]1CCCCO[C@@H](CN(C)S(=O)(=O)c2cccs2)[C@H](C)CN([C@@H](C)CO)C(=O)c2cc(NS(=O)(=O)c3ccc(Cl)cc3)ccc2O1	96	–	–	98	–	–	–
C[C@@H]1CN([C@@H](C)CO)C(=O)c2c(c3ccccc3n2C)-c2ccccc2CO[C@@H]1CN(C)S(=O)(=O)c1ccccc1	–	·	–	·	·	·	·
C[C@@H]1CN([C@H](C)CO)C(=O)c2cc(NS(=O)(=O)c3cccs3)ccc2O[C@H]1CN(C)C(=O)Nc1ccccc1	–	–	–	·	·	·	·
COc1cccc(C#Cc2ccc([C@@H]3[C@H]4CN(S(=O)(=O)c5ccccc5C)CC(=O)N4[C@H]3CO)cc2)c1	·	–	–	·	·	·	·
CCCC#Cc1ccc2c(c1)O[C@@H](CN(C)Cc1ccncc1)[C@@H](C)CN([C@@H](C)CO)S2(=O)=O	113.5	–	–	101.9	96.2	–	99.9
CN1c2ccc(C3=CCCCC3)cc2[C@@H]2[C@@H](CCN2C(=O)Nc2ccc(F)cc2)[C@@H]1CO	–	–	–	·	·	·	·
C[C@@H](NC(=O)[C@H]1[C@H](CO)[C@H]2Cn3c(cccc3=O)[C@@H]1N2Cc1ccccc1)c1ccccc1	101	–	–	–	–	–	–
CCC(=O)N1CC[C@@H]2[C@H](CO)Nc3ccc(C#Cc4ccc(F)cc4)cc3[C@@H]21	106	–	–	105	–	–	50
C[C@@H]1CCCCO[C@H](CN(C)C(=O)Nc2ccc(C(F)(F)F)cc2)[C@@H](C)CN([C@H](C)CO)C(=O)c2cc(NS(=O)(=O)c3ccccc3)ccc2O1	–	–	–	·	·	·	·
COc1ccc(S(=O)(=O)Nc2ccc3c(c2)C(=O)N([C@H](C)CO)C[C@@H](C)[C@H](CN(C)S(=O)(=O)c2ccc(F)cc2)OCCCC[C@H](C)O3)cc1	–	–	–	·	·	·	·
COc1cccc(NC(=O)N[C@@H]2C=C[C@H](CC(=O)Nc3ccc(-c4ccccc4)cc3)O[C@@H]2CO)c1	·	–	–	·	·	·	·
O=C(NCC1CC1)[C@H]1[C@H](CO)[C@H]2Cn3c(ccc(-c4ccccc4)c3=O)[C@H]2N1Cc1cocn1	97.6	–	–	–	–	–	–
C[C@@H]1CCCCO[C@@H](CN(C)S(=O)(=O)c2ccc(F)cc2)[C@@H](C)CN([C@@H](C)CO)C(=O)c2cc(NC(=O)C3CCCCC3)ccc2O1	–	–	–	·	·	·	·
CC(=O)Nc1ccc2c(c1)C(=O)N(C)[C@H]1CC[C@H](CC(=O)NCCCN3CCOCC3)O[C@H]1CO2	–	–	–	·	·	·	·
CCCC#Cc1ccc2c(c1)O[C@H](CN(C)Cc1ccncc1)[C@H](C)CN([C@@H](C)CO)S2(=O)=O	118.1	–	–	–	–	?	41.0
COc1ccc2c3c([nH]c2c1)[C@@H](CO)N(Cc1cccnc1)CC31CN(C(=O)c2cccnc2)C1	·	–	–	·	·	·	·
